# Counter-ions that a name gives are not always drawn.
# System: Staphylococcus aureus MW2 (mecA+)
# Assay: normalized DsRed fluorescence (growth of mecA+ strain) (fraction of control range); higher = more growth of mecA+ strain
# Conditions: compound concentration: 150 uM; cefoxitin: subinhibitory; fluorescent label: DsRed
# How it was run: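 Compound at 150 μM (1.5% DMSO) in 1536-well plates received 5 µL/well of pre-induced S. aureus MW2 cells mixed 1:1, gene-carrying with DsRed and gene-deleted with GFP, in LB with a daily-set subinhibitory antibiotic dose, single replicate. After 20 h unshaken at 37 °C, 90% humidity, DsRed (540/590) and GFP (485/520) were measured and scaled per plate between single-strain control medians. Plates with high untreated ratios and rows with DsRed/GFP >10 were excluded.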
row,Structure (SMILES),normalized DsRed fluorescence
1,O=C(NCCO[N+](=O)[O-])c1cccnc1 [Nicorandil (Ikorel)],0.986
2,CCOC(=O)[N-]c1c[n+](N2CCOCC2)no1,0.863
3,CCCCCCOC(=O)NC(=N)c1ccc(NCc2nc3cc(C(=O)N(CCC(=O)OCC)c4ccccn4)ccc3n2C)cc1,0.473
4,CC(C)Oc1ccc2c(=O)c(-c3ccccc3)coc2c1 [Ipriflavone],0.57
5,C=C[C@H]1CN2CC[C@H]1C[C@@H]2[C@@H](O)c1ccnc2ccc(OC)cc12,0.631
6,CCOC(=O)[C@H](CCc1ccccc1)N[C@@H](C)C(=O)N1Cc2ccccc2C[C@H]1C(=O)O,0.737
7,CN(C)CCN(Cc1ccccc1)c1ccccn1,0.468
8,CC1Cc2ccccc2N1NC(=O)c1ccc(Cl)c(S(N)(=O)=O)c1 (stereo not given),0.625
9,OCCOCCN1CCN(C(c2ccccc2)c2ccc(Cl)cc2)CC1 (stereo not given),0.833
10,CN[C@@H]1[C@H](O)[C@H](NC)[C@H]2O[C@@]3(O)C(=O)C[C@@H](C)O[C@H]3O[C@@H]2[C@H]1O,0.555
11,CCCCCCCCCCC[C@@H](C[C@@H]1OC(=O)[C@H]1CCCCCC)OC(=O)[C@H](CC(C)C)NC=O,0.482
12,O=C(O)c1cccnc1 [Niacin (Nicotinic acid)],0.614
13,N#CC[C@H](C1CCCC1)n1cc(-c2ncnc3[nH]ccc23)cn1,0.956
14,Nc1nc(=O)c2nc(CNc3ccc(C(=O)N[C@@H](CCC(=O)O)C(=O)O)cc3)cnc2[nH]1,0.831
15,Cc1ccccc1C(OCCN(C)C)c1ccccc1 (stereo not given),1.23
16,Cc1cc2c(cc1CC(=O)c1sccc1S(=O)(=O)Nc1onc(C)c1Cl)OCO2,0.293
17,CCOC(=O)[C@H](CCc1ccccc1)N[C@H]1CCCN2CCC[C@@H](C(=O)O)N2C1=O [Cilazapril monohydrate (Inhibace)],0.59
18,Cc1ccnc(NS(=O)(=O)c2ccc(N)cc2)n1,0.528
19,CN1C(=O)OC(C)(C)C1=O,1.31
20,CCC1=C[C@@H]2CN(C1)Cc1c([nH]c3ccccc13)[C@@](C(=O)OC)(c1cc3c(cc1OC)N(C)[C@H]1[C@@](O)(C(=O)OC)[C@H](OC(C)=O)[C@]4(CC)C=CCN5CC[C@]31[C@@H]54)C2 [Vinorelbine (Navelbine)],0.921

row,Structure (SMILES),normalized DsRed fluorescence
1,CC1(C)[C@@H](OC(=O)CCC(=O)O)CC[C@]2(C)[C@H]3C(=O)C=C4[C@@H]5C[C@@](C)(C(=O)O)CC[C@]5(C)CC[C@@]4(C)[C@]3(C)CC[C@@H]12,0.249
2,C[C@@H]1CC(=O)NN=C1c1ccc(NN=C(C#N)C#N)cc1 [Levosimendan],0.512
3,C#C[C@]1(O)CC[C@H]2[C@@H]3CCC4=CC(=O)CC[C@@H]4[C@H]3CC[C@@]21CC,1.05
4,Cc1ccc(O)c([C@H](CCN(C(C)C)C(C)C)c2ccccc2)c1 [Tolterodine tartrate (Detrol LA)],0.489
5,CC1CCC(NC(=O)N(CCCl)N=O)CC1 (stereo not given),0.439
6,CCCCCCCCCC(=O)N[C@@H](Cc1c[nH]c2ccccc12)C(=O)N[C@H](CC(N)=O)C(=O)N[C@@H](CC(=O)O)C(=O)N[C@@H]1C(=O)NCC(=O)N[C@@H](CCCN)C(=O)N[C@@H](CC(=O)O)C(=O)N[C@H](C)C(=O)N[C@@H](CC(=O)O)C(=O)NCC(=O)N[C@H](CO)C(=O)N[C@@H]([C@H](C)CC(=O)O)C(=O)N[C@@H](CC(=O)c2ccccc2N)C(=O)O[C@@H]1C [Daptomycin],0.064
7,O=c1oc2cc(O)ccc2s1 [Tioxolone],0.731
8,CN1CCc2cccc3c2[C@H]1Cc1ccc(O)c(O)c1-3,0.543
9,Nc1cccc2c1CN(C1CCC(=O)NC1=O)C2=O (stereo not given) [Lenalidomide],0.974
10,Cc1cn(-c2cc(NC(=O)c3ccc(C)c(Nc4nccc(-c5cccnc5)n4)c3)cc(C(F)(F)F)c2)cn1 [Nilotinib (AMN-107)],0.566
11,CCCS(=O)(=O)Nc1ccc(F)c(C(=O)c2c[nH]c3ncc(-c4ccc(Cl)cc4)cc23)c1F [Vemurafenib (PLX4032)],0.489
12,Cc1ccc(C(=O)Nc2ccc(S(=O)(=O)O)c3cc(S(=O)(=O)O)cc(S(=O)(=O)O)c23)cc1NC(=O)c1cccc(NC(=O)Nc2cccc(C(=O)Nc3cc(C(=O)Nc4ccc(S(=O)(=O)O)c5cc(S(=O)(=O)O)cc(S(=O)(=O)O)c45)ccc3C)c2)c1,0.63
13,C[C@]12C=CC(=O)C=C1CC[C@@H]1[C@@H]2[C@@H](O)C[C@@]2(C)[C@H]1CC[C@]2(O)C(=O)COC(=O)CCC(=O)O,1.04
14,C#C[C@]1(OC(C)=O)CC[C@H]2[C@@H]3CCC4=CC(=NO)CC[C@@H]4[C@H]3CC[C@@]21CC (mixture of isomers),0.642
15,O=C1CN(/N=C/c2ccc([N+](=O)[O-])o2)C(=O)N1,0.0533
16,CCOc1cc([C@@H](CS(C)(=O)=O)N2C(=O)c3cccc(NC(C)=O)c3C2=O)ccc1OC,0.579
17,OCCN1CCN(CCCN2c3ccccc3Sc3ccc(C(F)(F)F)cc32)CC1,1.68
18,O=C(O)C[C@H](O)C[C@H](O)/C=C/c1c(C2CC2)nc2ccccc2c1-c1ccc(F)cc1 [Pitavastatin calcium (Livalo)],0.559
19,COc1cc(C(=O)NCc2ccc(OCCN(C)C)cc2)cc(OC)c1OC,0.862
20,Clc1ccc2nsnc2c1NC1=NCCN1 [Tizanidine HCl],0.515

# From the supplement of paper PMC7695840
